Source: PubChem (National Center for Advancing Translational Sciences (NCATS))
In the library only some 2.3% were active in any assay of this set; here they are far more common.
Akt phos inh = HTS Assay for Inhibitors of Akt Phophorylation: Primary Screen | 360,000 compounds, 0.32% hits | Neuro2A IGF-stimulated pAkt S473 HTRF, 20 min; stronger effect = lower value | activity change, % for hits at 50 µM; in the data active means activity change below about -80%; inconclusive means mostly about -51% to -80%; further: on the % scale 0 is the no-effect control and ±100 the full control effect
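Neuro2A cells in DMEM with 0.5% FBS, overnight at 37 deg C, given compound at single 50 µM final, then IGF (6 nM final) for 20 min at 37 deg C. Lysed; phospho-Akt Ser473 by HTRF after 24 h, 665/615 ratio.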
TDP-43 yeast inh = qHTS of TDP-43 Inhibitors. TDP-43 expressing yeast growth rescue, BacTiter-Glo, 24 h. Potency, µM (top dose mostly 46.1 µM), for the others: top-dose growth rescue (activation), most hits filed as activators. 410,000 compounds, 1.8% hits. AID 652104, 2013; further: potency means the concentration at half of the fitted maximal effect; % of control where 0% means no effect; nearly all actives have a fitted effect of over 50% in size
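Yeast cells expressing TDP-43 under galactose induction are exposed to compounds for 24 hr at 30 deg C. BacTiter-Glo luminescence measures growth, so protective compounds score as activators.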
aSyn yeast inh = qHTS of alpha-syn Inhibitors | Potency, µM (top dose mostly 46.1 µM), for the others: at the top dose growth rescue (activation), usual class: activators | Yeast expressing alpha-synuclein, growth rescue, BacTiter-Glo, 24 h | AID 652106, 2013 | 370,000 compounds, 0.14% hits; further: potency means the concentration at half of the fitted maximal effect; % of control where 0% means no effect; nearly all actives have a fitted effect of over 65% in size
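Readout is rescue of growth in alpha-synuclein-expressing yeast, so inhibitors of toxicity appear as activators. Growth after 24 hr at 30 deg C in galactose medium is quantified by luminescence.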
FUS suppressor = qHTS for Suppressors of FUS Proteinopathy: Primary screen using FUS-linked yeast assay; Potency, µM (titrated, usually from 76.6 µM), most hits filed as activators; 390,000 compounds, 0.24% hits; AID 1347120, 2019; S. cerevisiae FUS-expressing, growth rescue, OD600, 24 h;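 further: potency means the concentration at half of the fitted maximal effect; plate controls were DMSO vehicle for no effect and reference control for full effect; nearly all actives have a fitted effect of over 55% in size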
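S. cerevisiae expressing FUS from galactose induction served as the toxicity model. Growth after 24hr at 30C, read as absorbance at 600 nm, indicates suppression of toxicity; compounds dosed at several concentrations.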
Abeta yeast res = qHTS for compounds that reverse cellular toxicity of Amyloid beta (A-beta) peptide in yeast: Primary Screen. yeast expressing A-beta42, growth rescue, OD600, 48 h; response scale: 0% DMSO, 100% iron-clioquinol control. Potency, µM (series often up to 46.1 µM), usual class: activators. 410,000 compounds, 0.063% hits. AID 1347071, 2019; further: potency means the concentration at half of the fitted maximal effect; nearly all actives have a fitted effect of over 55% in size
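Yeast A-beta toxicity model in growth medium with pinned compounds, 48 h at 30 C; growth read as absorbance at 600 nm. Normalized to FeCl3/clioquinol equimolar mix (positive) and DMSO (negative).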
The depositor's hits bear a star; i = inactive; ? = inconclusive; nt = no result given; [ ] = dose if it differs, or a comment. Unless noted, the call rests on the fitted dose curve; in most records, active means well fitted curve in the direction sought with a large enough effect; inconclusive means small, poorly fitted or top-dose-only effect, or another doubt; inactive means no such curve, though single readings can be large; an effect the other way counts as inactive or inconclusive.

SMILES | Akt phos inh | TDP-43 yeast inh | aSyn yeast inh | FUS suppressor | Abeta yeast res
CCc1ccc(CN(Cc2cn[nH]c2-c2ccc(OC)cc2)C(=O)Nc2cc(Cl)ccc2OC)cc1 | nt | 0.0% | nt | i | i
C[C@@]12C(=O)Nc3ccc(Cl)cc3C(=O)N1[C@H]1c3cc(Br)ccc3OC[C@@H]1[C@@H]2c1ccccc1 | i | 9.6% | 10.4% | 28.2µM* | i
Cc1nn2c(=O)cc(CN(C)c3ccccc3)nc2s1 | nt | 25.7% | nt | i | i
CCC(CC)c1nnc(NC(=O)c2c(C)nn(Cc3ccccc3Cl)c2C)s1 | i | ? | 7.5% | 8.91µM* | i
CC(O)(c1ccccc1)c1nc(-c2ccccc2)cs1 (centres undefined) | i | 14.1µM* | 3.5% | i | ?
O=C(O)c1ccc(N/N=C/c2cccc(C(F)(F)F)c2)cc1 | i | 12.6µM* | -44.6% | i | i
Cc1nn(-c2ccccc2)c(C)c1/C=N/O | -111.4%* | 7.2% | 0.5% | i | i
NC(=S)Nc1cc2ccccc2c2ccccc12 | i | 22.4µM* | 0.3% | i | i
CCCC(=O)Nc1sc(Cc2ccccc2)c(C)c1C(N)=O | i | 17.8µM* | -19.5% | i | i
O=c1cc(NC2CCCCCC2)[nH]c(=O)[nH]1 | -112.0%* | 20.7% | 3.9% | i | i[9.22 µM]
CCc1cc2c(SCC(=O)NC3CC3)ncnc2s1 | i | -7.0% | 7.0% | nt | i
Cc1cccc(N2CCN(c3ncnc4c3nc3n4CCCCC3)CC2)c1C | nt | 22.4µM* | nt | i | i
Cc1cc(C)c2c(n1)nn1c(C)c(CCC(=O)Nc3ccc(C)c(Cl)c3)c(C)nc21 | nt | 2.1% | nt | i | i
Cc1ccc(NC(=O)c2sc3ncnc(N(C)C4CCCCC4)c3c2C)c(C)c1 | nt | 23.6%[9.22 µM] | nt | i | i
Cc1ccc2nc(NC(=O)CSc3nccn3Cc3ccccc3)sc2c1 | nt | ? | ? | i | ?
COc1ccc(C(=O)Nc2cccc(-c3nnc(-c4ccco4)o3)c2)cc1 | i | 15.8µM* | -17.6% | i | i
CCn1cc2nc(SCc3cccc(C(F)(F)F)c3)n(Cc3ccc(C)cc3)c(=O)c2n1 | nt | 8.3% | nt | i | i
CC1(Cc2cccc(C#N)c2)C(=O)Nc2c(Cl)cccc21 (centres undefined) | i | ? | 17.8µM* | i | i
CCc1ccc(CNC(=O)c2nn(-c3ccc(OC)c(Cl)c3)c(=O)c3c2c2ccccc2n3C)cc1 | nt | 6.2% | nt | i | i
O=C(CC1C(=O)N(c2ccc(F)cc2)C(=O)N1Cc1cccnc1)Nc1ccc(F)cc1 (centres undefined) | nt | -12.7% | nt | i | i
Cc1cc(C)c(NS(=O)(=O)c2ccc3c(c2)CC(C)N3C(=O)C2CCC2)c(C)c1 (centres undefined) | nt | 11.2µM* | nt | ? | i
CCOc1cccc(C(=O)Nc2ccc3oc(-c4ccncc4)nc3c2)c1 | nt | ? | nt | i | i
CCOc1ccc(-c2cc(C(=O)NCc3ccccc3Cl)c3ccccc3n2)cc1 | nt | 16.6% | nt | i | i
NC(=O)NC[C@@H]1CC[C@@H](Cc2ccc(-c3ccccc3)cc2)O1 | i | 18.1% | 1.3% | i | i
COc1ccc(C(C)(O)c2nc(-c3cccc(C#N)c3)cs2)cc1 (centres undefined) | i | 7.4% | ? | i | i
SMILES | Akt phos inh | TDP-43 yeast inh | aSyn yeast inh | FUS suppressor | Abeta yeast res
Cc1nc(NC(=S)Nc2ccccc2)sc1C | i | ? | -1.2% | i | 11.2µM*
Cc1ccc(C(=O)OCc2cc(=O)n3nc(-c4cccs4)sc3n2)cc1 | nt | 11.3% | nt | i | i
CN(C)c1cc(-c2ccc(Br)cc2)oc(=O)c1Cl | i | 7.94µM* | 1.6% | i | i
Cc1ccc(C(=O)Nc2cccc(NC(=O)c3ccc(C)o3)n2)o1 | i | 7.94µM* | -15.4% | i | i
COc1ccccc1C/C(N)=N/OC(=O)c1cccc([N+](=O)[O-])c1C | i | 20µM* | -56.2% | i | i
CCCCCOC(=O)C(C)Sc1n[nH]c(=O)[nH]c1=O (centres undefined) | i | 0.0% | -1.3% | i | i
CC1CCN(S(=O)(=O)c2ccc3c(c2)CC(C)N3C(=O)C2CCC2)CC1 (centres undefined) | i | 17.8µM* | 12.2% | ? | nt
O=C(COc1ccc(Br)cc1)N(Cc1nnc(-c2ccccc2Cl)o1)C1CC1 | i | 20µM* | ? | ? | i
O=C(c1ccccc1Br)N1CCc2c([nH]c3ccccc23)C1 | i | 17.8µM* | ? | i | i
Cc1ccc(-c2cc(C(=O)OCC(=O)Nc3cc(C)on3)c3ccccc3n2)c(C)c1 | i | -20.8% | -6.9% | i | i
Cc1cnc(CNc2nc3cc(-c4ccccc4C)sc3c(=O)n2C)cn1 | i | 35.5µM* | 9.2% | i | i
CNC(=O)C(=O)Nc1ccc2c(c1)N(S(=O)(=O)c1cccs1)CCC2 | i | 15.8µM* | 8.7% | i | i
COc1cccc(CNC(=O)c2cc3c(C)nc4ccccc4c3o2)c1 | i | 27.3% | 0.1% | i | i
CSc1ccc(CCNS(=O)(=O)c2cc(-c3cc(C)no3)ccc2C)cc1 | nt | ? | nt | i | i
CCc1cccc(C)c1NC(=O)CSc1nc2ccccc2nc1Cc1ccccc1 | nt | 21.1% | nt | i | i
COC(=O)[C@]12CCCCC=C1N(CCc1ccc(OC)c(OC)c1)C(=O)[C@H](CC(=O)NCC13CC4CC(CC(C4)C1)C3)C2 | i | -11.9% | -1.2% | 8.91µM* | i
CCC(=O)Nc1ccc(C)cc1-c1nc2ccccc2n(C(C)C(=O)Nc2ccccc2CC)c1=O (centres undefined) | nt | 4.0% | nt | i | i
Cc1ccccc1NC(=O)c1c(Cl)nc(C)c(Cl)c1C | i | 18.8% | -0.4% | i | i
CCC(Sc1nnc(C)n2c1cc1occc12)C(=O)Nc1ccccc1OC (centres undefined) | nt | 8.2% | nt | i | i
CCn1nnc2cc(C(=O)Nc3cccc(Cl)c3C)ccc21 | nt | 3.6% | nt | i | i
CC(=O)c1ccc(NC(=O)c2noc(C(C)C)c2[N+](=O)[O-])cc1 | i | 17.8µM* | -13.5% | i | i
